Reference: ChEMBL document CHEMBL3988442, “University of Dundee, Small-Polar-MMV Screening Library” (2021)

Molecular target: AMP-activated protein kinase, AMPK (Homo sapiens) (UniProt P54646+O43741+P54619+Q9UGJ0+Q9Y478+Q13131+Q9UGI9)
Assay: AMP-dependent Kinase enzyme assay. An in vitro enzyme assay that detects ADP turnover that is directly proportional to AMPK activity. This uses naive AMPK that is activated during the assay with MK-8722
Format: functional
Parameters: scale not given: direction of the effect not stated beside the values
Details: 30 µM

Structure (SMILES)	Percent Effect [%]
CCc1cc(NC(CCO)c2ccc(OC)cc2)n2nccc2n1 (stereo unspecified)	2.19
CC(C)N(C)S(=O)(=O)c1ccc2c(c1)CCN(C(=O)c1cnccn1)C2	0.361
FC(F)(F)c1cc(C2CCCN(Cc3ccncc3)C2)n[nH]1 (stereo unspecified)	3.39
Cc1cc(-c2ccnn2C)nc(C2CCN(S(C)(=O)=O)CC2)n1	9.22
CCCC1COCCN1Cc1ccc(NC(C)=O)cc1 (stereo unspecified)	-4.72
O=C(Cn1ccc(=O)[nH]c1=O)NCc1cccnc1OCC(F)(F)F	-4.52
CCc1ccc2nc(C)cc(C(=O)NC3CCNC3=O)c2c1 (stereo unspecified)	-4.37
CN1CCCC(CNC(=O)CN(C)S(=O)(=O)c2cccnc2)C1 (stereo unspecified)	-10.7
Cc1nnc(-c2cccc(C#N)c2)n1C1CCCN(C(C)C)C1=O (stereo unspecified)	4.62
CN(C)C(CNC(=O)OCC(F)(F)F)c1ccsc1 (stereo unspecified)	-1.15
NS(=O)(=O)c1ccc(NCc2ccco2)c2ncccc12	-2.08
Cc1ccccc1Cc1nc(CSc2nnc(N)n2C)no1	2.88
C[C@H](O)c1cnn(-c2ccccc2)c1	3.7
Cc1ncc(CC(=O)N2CCCCC2CCN2CCCC2)c(=O)[nH]1 (stereo unspecified)	0.508
Cc1ccc(-c2noc(Cn3nc(C(N)=O)ccc3=O)n2)cc1	5.62
c1cnc(N2CCC(c3nccn3CC3CC3)CC2)nc1	9.63
Cc1ccc(OCc2occc2C(=O)O)cc1	12.4
Cc1cnn(CCCNC(=O)NCCC(=O)Nc2ccccc2)c1	11.1
Cc1cc(C)cc(NCCC(=O)NCc2cccnc2N(C)C)c1	-2.62
CN(C)c1cccc(C(=O)Nc2cnn(Cc3ccccn3)c2)c1	-43.1
CCCNc1cc(-c2c[nH]nc2C2CCN(C(=O)C3CCC3)C2)ccn1 (stereo unspecified)	43.5
